Inconclusive results are not listed. The source made the active and inactive calls. How the source made its calls: active means hit-call score of the fitted dose curve at least 0.9, where 1 is the maximum; inconclusive means response in the unintended direction; inactive means score below 0.9.

This assay can be described thus: ATG_M_19_TRANS: Attagene TRANS-FACTORIAL HepG2 Assay for M19 Transcription Factor (Internal Marker) (AID 2282974). The note with it: HepG2 Attagene TRANS-FACTORIAL M19 internal marker reporter. Here is the method: ATG_TRANS is a cell-based, multiplexed-readout assay that uses HepG2, a human liver cell line, with measurements taken at 24 hours after chemical dosing in a 24-well plate.ATG_M_19_TRANS is one of 30 assay component(s) measured or calculated from the ATG_TRANS assay. It is designed to make measurements of mRNA induction, a form of inducible reporter, as detected with fluorescence intensity signals by Reverse transcription polymerase chain reaction (RT-PCR) and Capillary electrophoresis technology.Data from the assay component ATG_M_19_TRANS was analyzed into 1 assay endpoint. This assay endpoint, ATG_M_19_TRANS, was analyzed in the positive analysis fitting direction relative to DMSO as the negative control and baseline of activity. Using a type of inducible reporter, measures of mRNA for gain-of-signal activity can be used to understand the background control at the transcription factor-level as they relate to the gene . Furthermore, this assay endpoint can be referred to as a secondary readout, because this assay has produced multiple assay endpoints where this one serves a background control function. To generalize the intended target to other relatable targets, this assay endpoint is annotated to the background measurement intended target family, where the subfamily is internal marker.
Human liver HepG2 cells are transiently transfected with multiple reporter transcription units (MRTUs) in 6-well plates using FuGene 6 reagent (Roche; 3 ml FuGene/1 mg DNA). The MRTU constructs are regulated by a cis-regulating element (promoter). […] A major difference between the CIS and TRANS system is that in CIS activities of endogenous TFs are measured, whereas the TRANS assay evaluates changes in activities of exogenous, chimeric NR-Gal4 proteins. […] At the end of 24 hour incubation, total RNA was isolated using TriZol reagent (Invitrogen). The isolated RNA is then reverse-transcribed using oligo(dT) primer and Mo-MLV reverse transcriptase (Invitrogen) with DNAse I (Ambion) treatment for 30 min. The one-tenth of the produced cDNA was amplified by PCR using Taq DNA polymerase (Invitrogen) and two reporter sequence-specific primers. The PCR products were fluorescently labeled by primer extension with 6-arboxyfluorescein (6-FAM) 5'-labeled reporter sequence-specific primer (2 min at 95 C, 20 s at 68 C and 10 min at 72 C) and these products were digested with 5U of HpaI (New England Biolabs) for 2h at 37 C. The fragments were purified using Qiaquick PCR columns (Qiagen), analyzed on an ABI 3130xL genetic analyzer (Applied Biosystems) with peak positions identified by using a set of X-rhodamine (ROX)-labeled MapMarker1000 molecular weight standards (BioVentures). The raw capillary electrophoresis data was processed using Attagraph software (Attagene).
Regarding `CCCC1COC(Cn2cncn2)(c2ccc(Cl)cc2Cl)O1` (stereo unspecified), the molecule was called inactive.
The same measure for `CCCN(CCC)c1c([N+](=O)[O-])cc(S(N)(=O)=O)cc1[N+](=O)[O-]`: “inactive”.
Then `COc1nc(C)nc(NC(=O)NS(=O)(=O)c2ccccc2CCC(F)(F)F)n1`, with “inactive”; and `COC(=O)c1ccccc1C(=O)OC`, with “inactive”.
The same measure for `C=CCC1=C(C)C(OC(=O)C2C(C=C(C)C)C2(C)C)CC1=O` (stereo unspecified): “inactive”; for `COc1cnc(OC)n2nc(NS(=O)(=O)c3c(OCC(F)F)cccc3C(F)(F)F)nc12`: “inactive”.
On to `CCOP(=S)(OCC)SCn1c(=O)oc2cc(Cl)ccc21`, for which the result was inactive.
Take `CC(C)Oc1cc(-n2nc(C(C)(C)C)oc2=O)c(Cl)cc1Cl`: the call was inactive.
As for `COC(=O)C(C)Oc1ccc(Oc2ccc(Cl)cc2Cl)cc1` (stereo unspecified), the molecule was classed as inactive.
Then `Oc1ccccc1-c1ccccc1`, with “inactive”; and `COC(=O)C=C(C)OP(=O)(OC)OC`, with “inactive”; and `CNC(=O)ON=CC(C)(C)SC`, with “inactive”.
`COc1ccc(C(c2ccc(OC)cc2)C(Cl)(Cl)Cl)cc1`: the result was inactive.
Then `CS/C(C)=N/OC(=O)N(C)SN(C)C(=O)O/N=C(\C)SC`, with “inactive”; and `C=CC1(C)OC(=O)N(c2cc(Cl)cc(Cl)c2)C1=O` (stereo unspecified), with “inactive”; and `COc1nc(C)nc(NC(=O)NS(=O)(=O)c2ccccc2Cl)n1`, with “inactive”.
Consider `CO/C=C(/C(=O)OC)c1ccccc1Oc1cc(Oc2ccccc2C#N)ncn1`, for which the molecule was called inactive.
Regarding `COP(N)(=O)SC` (stereo unspecified), the result was inactive.
Then `CN(C)C(=S)SSC(=S)N(C)C`, with “inactive”.
Then `CCCCC(CC)COC(=O)c1ccccc1C(=O)OCC(CC)CCCC` (stereo unspecified), with “inactive”; and `CCOC(=O)CC(SP(=S)(OC)OC)C(=O)OCC` (stereo unspecified), with “inactive”.
Then `CCNc1nc(Cl)nc(NCC)n1`, with “inactive”; and `OC(c1ccc(Cl)cc1)(c1cncnc1)c1ccccc1Cl` (stereo unspecified), with “inactive”.
With `CCCCOC(=O)c1ccccc1C(=O)OCCCC`, the molecule was called inactive.
The same measure for `CC(Oc1ccc(Cl)cc1Cl)C(=O)O` (stereo unspecified): “inactive”; for `N#Cc1nn(-c2c(Cl)cc(C(F)(F)F)cc2Cl)c(N)c1S(=O)C(F)(F)F` (stereo unspecified): “inactive”.
Take `N#CC(CCc1ccc(Cl)cc1)(Cn1cncn1)c1ccccc1` (stereo unspecified): the molecule was classed as inactive.
Take `COP(=S)(OC)Oc1nc(Cl)c(Cl)cc1Cl`: the call was inactive.
`O=C(Nc1ccccc1)Nc1ccnc(Cl)c1`: the outcome was inactive.
The same measure for `COc1nc(NC(C)C)nc(NC(C)C)n1`: “inactive”.
Take `CON(C)C(=O)Nc1ccc(Cl)c(Cl)c1`: the result was inactive.
Then `N#Cc1cc(Br)c(O)c(Br)c1`, with “inactive”; and `CCNc1nc(Cl)nc(NC(C)C)n1`, with “inactive”.
On to `O=C(O)c1nc(Cl)ccc1Cl`, for which the outcome was inactive.
The same measure for `Fc1ccc(Oc2ccnc3cc(Cl)cc(Cl)c23)cc1`: “inactive”; for `Cc1cc(Cl)ccc1OCC(=O)O`: “inactive”.
